# Results: the supplement of paper PMC12282887
# ± gives the standard deviation of the averaged measurements.
# Key:
# Experiment in all cases: promoter activity interaction Z-score (Lux/OD deviation from empty-vector control); higher = stronger promoter induction by the compound
# [1] = tested on: E. coli BW25113 acrABp lux reporter
# Method in brief: (§1)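 E. coli BW25113 (wild type or marA, soxS or rob deletion) carrying low-copy luxCDABE promoter reporters grew in 40 µl LB Lennox in 384-well plates at 37°C. Each compound was tested at four 1:2 dilutions in biological duplicates. OD600 and luminescence were read every 30 min for 12 h. Areas were taken over 0–8 h (wild type) or 1–9 h (mutants), and wells below 10% of median growth area were removed. The score is the Z-transformed residual of growth-normalised luminescence fitted against the empty-vector control.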
# [2] = tested on: E. coli BW25113 marRABp lux reporter
# Method in brief: as §1
# [3] = tested on: E. coli BW25113 micFp lux reporter
# Method in brief: as §1
# [4] = tested on: E. coli BW25113 ompFp lux reporter
# Method in brief: as §1
# [5] = tested on: E. coli BW25113 robp lux reporter
# Method in brief: as §1
# [6] = tested on: E. coli BW25113 soxSp lux reporter
# Method in brief: as §1
# [7] = tested on: E. coli BW25113 tolCp lux reporter
# Method in brief: as §1
# [8] = 3.7 µg/ml, genetic background: wild type
# [9] = 3.7 µg/ml, genetic background: ΔmarA
# [10] = 3.7 µg/ml, genetic background: Δrob
# [11] = 3.7 µg/ml, genetic background: ΔsoxS
# [12] = 7.5 µg/ml, genetic background: wild type
# [13] = 7.5 µg/ml, genetic background: ΔmarA
# [14] = 7.5 µg/ml, genetic background: Δrob
# [15] = 7.5 µg/ml, genetic background: ΔsoxS
# [16] = 15 µg/ml, genetic background: wild type
# [17] = 15 µg/ml, genetic background: ΔmarA
# [18] = 15 µg/ml, genetic background: Δrob
# [19] = 15 µg/ml, genetic background: ΔsoxS
smiles,measurement,setting,value
CC[C@H]1OC(=O)[C@H](C)[C@@H](O[C@H]2C[C@@](C)(OC)[C@@H](O)[C@H](C)O2)[C@H](C)[C@@H](O[C@@H]2O[C@H](C)C[C@H](N(C)C)[C@H]2O)[C@](C)(OC)C[C@@H](C)C(=O)[C@H](C)[C@@H](O)[C@]1(C)O [Clarithromycin],promoter activity interaction Z-score,[1]; [8],2.75 ± 0.78
same,promoter activity interaction Z-score,[1]; [9],-0.666 ± 0.051
same,promoter activity interaction Z-score,[1]; [10],2.53 ± 0.28
same,promoter activity interaction Z-score,[1]; [11],3.99 ± 2.9
same,promoter activity interaction Z-score,[1]; [12],4.86 ± 2
same,promoter activity interaction Z-score,[1]; [13],0.0124 ± 0.014
same,promoter activity interaction Z-score,[1]; [14],3.88 ± 1.1
same,promoter activity interaction Z-score,[1]; [15],5.27 ± 0.95
same,promoter activity interaction Z-score,[1]; [16],6.01 ± 2.6
same,promoter activity interaction Z-score,[1]; [17],5.11
same,promoter activity interaction Z-score,[1]; [18],8.62 ± 0.52
same,promoter activity interaction Z-score,[1]; [19],7.67 ± 6.7
same,promoter activity interaction Z-score,[2]; [8],2.9 ± 0.24
same,promoter activity interaction Z-score,[2]; [9],2.02 ± 0.13
same,promoter activity interaction Z-score,[2]; [10],1.54 ± 0.29
same,promoter activity interaction Z-score,[2]; [11],2.44 ± 1
same,promoter activity interaction Z-score,[2]; [12],3.84 ± 0.18
same,promoter activity interaction Z-score,[2]; [13],2.58 ± 0.055
same,promoter activity interaction Z-score,[2]; [14],2.57 ± 1.6
same,promoter activity interaction Z-score,[2]; [15],4.77 ± 2.4
same,promoter activity interaction Z-score,[2]; [16],2.6 ± 3
same,promoter activity interaction Z-score,[2]; [17],3.84
same,promoter activity interaction Z-score,[2]; [18],4.65 ± 1.9
same,promoter activity interaction Z-score,[2]; [19],7.29 ± 0.54
same,promoter activity interaction Z-score,[3]; [8],0.345 ± 0.84
same,promoter activity interaction Z-score,[3]; [9],-0.264 ± 0.18
same,promoter activity interaction Z-score,[3]; [10],0.13 ± 0.36
same,promoter activity interaction Z-score,[3]; [11],0.346 ± 0.31
same,promoter activity interaction Z-score,[3]; [12],-0.0809 ± 0.56
same,promoter activity interaction Z-score,[3]; [13],-0.345 ± 0.18
same,promoter activity interaction Z-score,[3]; [14],0.0824 ± 0.022
same,promoter activity interaction Z-score,[3]; [15],-0.272 ± 0.94
same,promoter activity interaction Z-score,[3]; [16],-2.17 ± 0.33
same,promoter activity interaction Z-score,[3]; [17],-0.213 ± 0.3
same,promoter activity interaction Z-score,[3]; [18],-0.078 ± 0.014
same,promoter activity interaction Z-score,[4]; [8],4.02 ± 1.8
same,promoter activity interaction Z-score,[4]; [9],2.83 ± 2.5
same,promoter activity interaction Z-score,[4]; [10],3.22 ± 1.5
same,promoter activity interaction Z-score,[4]; [11],4.01 ± 1.6
same,promoter activity interaction Z-score,[4]; [12],4.44 ± 2.9
same,promoter activity interaction Z-score,[4]; [13],4.37 ± 4.9
same,promoter activity interaction Z-score,[4]; [14],3.77 ± 4.2
same,promoter activity interaction Z-score,[4]; [15],3.43 ± 1.9
same,promoter activity interaction Z-score,[4]; [16],-0.0263 ± 3.9
same,promoter activity interaction Z-score,[4]; [18],-0.772
same,promoter activity interaction Z-score,[4]; [19],-2.44
same,promoter activity interaction Z-score,[5]; [8],-1.9 ± 0.13
same,promoter activity interaction Z-score,[5]; [9],-2.77 ± 0.23
same,promoter activity interaction Z-score,[5]; [10],-1.66 ± 0.048
same,promoter activity interaction Z-score,[5]; [11],-2.35 ± 0.33
same,promoter activity interaction Z-score,[5]; [12],-2.21 ± 0.12
same,promoter activity interaction Z-score,[5]; [13],-2.09 ± 0.24
same,promoter activity interaction Z-score,[5]; [14],-2.11 ± 0.083
same,promoter activity interaction Z-score,[5]; [15],-1.66 ± 0.9
same,promoter activity interaction Z-score,[5]; [16],-4.75 ± 0.23
same,promoter activity interaction Z-score,[5]; [17],-0.357 ± 0.99
same,promoter activity interaction Z-score,[5]; [18],-1.4
same,promoter activity interaction Z-score,[6]; [8],0.201 ± 0.071
same,promoter activity interaction Z-score,[6]; [9],0.637 ± 0.17
same,promoter activity interaction Z-score,[6]; [10],0.258 ± 0.11
same,promoter activity interaction Z-score,[6]; [11],3.14 ± 1.1
same,promoter activity interaction Z-score,[6]; [12],1.35 ± 0.47
same,promoter activity interaction Z-score,[6]; [13],1.62 ± 0.14
same,promoter activity interaction Z-score,[6]; [14],1.1974 ± 0.00038
same,promoter activity interaction Z-score,[6]; [15],3.99 ± 0.81
same,promoter activity interaction Z-score,[6]; [16],0.664 ± 0.51
same,promoter activity interaction Z-score,[6]; [17],2.07 ± 0.33
same,promoter activity interaction Z-score,[6]; [18],1.44 ± 0.33
same,promoter activity interaction Z-score,[6]; [19],1.96
same,promoter activity interaction Z-score,[7]; [8],1.16 ± 0.087
same,promoter activity interaction Z-score,[7]; [9],0.114 ± 1.9
same,promoter activity interaction Z-score,[7]; [10],0.468 ± 0.18
same,promoter activity interaction Z-score,[7]; [11],2.16 ± 2.1
same,promoter activity interaction Z-score,[7]; [12],3.8 ± 1.3
same,promoter activity interaction Z-score,[7]; [13],1.91 ± 0.99
same,promoter activity interaction Z-score,[7]; [14],1.62 ± 0.65
same,promoter activity interaction Z-score,[7]; [15],3.3 ± 1.4
same,promoter activity interaction Z-score,[7]; [16],0.0472 ± 0.77
same,promoter activity interaction Z-score,[7]; [17],0.874 ± 2.2
same,promoter activity interaction Z-score,[7]; [18],1.26 ± 0.65
same,promoter activity interaction Z-score,[7]; [19],3.6044 ± 0.00012
